The supplement of paper PMC10849652
About 7,900 targets were measured; listed, in parts, are those with a hit and a random draw of the rest. About 0.6% of all pairs of compound and target were hits.

How the values were obtained:
Experiment in all cases: log2 fold change, soluble protein after heating vs DMSO (PISA); higher = thermal stabilisation; K562 cells, 10 uM, 30 min; active = over 0.2 and 3.5 SD of the protein, either way, in both replicates (recomputed)
[1] = compound: CC[C@@H]1C(=O)N(C)c2cnc(Nc3ccc(C(=O)NC4CCN(C)CC4)cc3OC)nc2N1C1CCCC1
How it was run: (§1)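 Soluble protein was defined as the supernatant after 21,000xg for 90 min. It came from K562 cells at 2×10^6 cells/mL given 10 μM compound for 30 min, heated in aliquots for 3 min across 48°C-58°C, pooled, and extracted in PBS with 0.5% NP-40 at 4°C, and was quantified by TMTpro 16plex LC-MS/MS with equalised channel sums. Thermal stability against control samples, from duplicates, is reported as log2 fold change.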

[2] = compound: CC[C@@H]1C(=O)N(C)c2cnc(Nc3ccc(C(=O)N[C@H]4CC[C@H](N5CCN(CC6CC6)CC5)CC4)cc3OC)nc2N1C(C)C [volasertib]
How it was run: as §1

[3] = compound: CC[C@H](C)N1C=C(C2=C(C=C(C=C21)C3=CN=C(C=C3)N4CCNCC4)C(=O)NCC5=C(C=C(NC5=O)C)C)C
How it was run: as §1

[4] = compound: CC[C@H](C)[C@@H](C(=O)N[C@@H]([C@@H](C)O)C(=O)N[C@@H](CC(C)C)C(=O)[C@]1(CO1)C)NC(=O)[C@H]([C@@H](C)CC)N(C)C(=O)C [epoxomicin]
How it was run: as §1

[5] = compound: CCn1c(C(=O)N(C2CC2)C2CC2)cc2c3c(ncn3C)c(Nc3cc(C)n(C)n3)nc21
How it was run: as §1

[6] = compound: CCn1cc(-c2ccnc3[nH]c(-c4cccc(CN(C)C)c4)cc23)c(-c2ccc(NC(=O)N(C)C)cc2)n1
How it was run: as §1

[7] = compound: CN(C)CC(=O)Nc1ccc2[nH]c(=O)c3ccccc3c2c1
How it was run: as §1

[8] = compound: CN(CCOC1=CC=C(C=C1)C[C@H]2C(=O)NC(=O)S2)C3=CC=CC=N3 (racemic) [rosiglitazone]
How it was run: as §1

[9] = compound: CN1C2=C(C3=C1C(=O)N(N=C3)CC4=CC(=CC=C4)N)SC(=C2)S(=O)C
How it was run: as §1

[10] = compound: CN1CCC(CNc2ccc3ncc(-c4cccc(OC(F)(F)F)c4)n3n2)CC1
How it was run: as §1

[11] = compound: CN1CCN(CCOc2cc(OC3CCOCC3)c3c(Nc4c(Cl)ccc5c4OCO5)ncnc3c2)CC1 [saracatinib]
How it was run: as §1

[12] = compound: CN1CCN(c2nc(C3=C(c4c[nH]c5ccccc45)C(=O)NC3=O)c3ccccc3n2)CC1 [sotrastaurin]
How it was run: as §1

[13] = compound: CN1CC[C@H](c2c(O)cc(O)c3c(=O)cc(-c4ccccc4Cl)oc23)[C@H](O)C1 [alvocidib]
How it was run: as §1

[14] = compound: CN1CCc2c(c3ccccc3n2Cc2ccc(C(=O)NO)cc2)C1 [Tubastatin A]
How it was run: as §1

[15] = compound: CNC(=O)C1=CC=CC=C1NC2=NC(=NC=C2Cl)NC3=C(C=C(C=C3)N4CCOCC4)OC
How it was run: as §1

[16] = compound: CNC(=O)c1ccc(Nc2ncc(C(F)(F)F)c(NCc3nccnc3N(C)S(C)(=O)=O)n2)cc1 [defactinib]
How it was run: as §1

[17] = compound: CNCc1ccc(-c2[nH]c3cc(F)cc4c3c2CCNC4=O)cc1 [rucaparib]
How it was run: as §1

[18] = compound: CNc1nc(-c2ccc3c(N)n[nH]c3c2)cc(N2C[C@@H](C(=O)NC3CCCCC3)CC[C@H]2C)n1
How it was run: as §1

[19] = compound: COC(=O)N[C@@H](C)CNc1nccc(-c2cn(C(C)C)nc2-c2cc(Cl)cc(NS(C)(=O)=O)c2F)n1 [encorafenib]
How it was run: as §1

[20] = compound: COC(=O)[C@H](CCSC)NC(=O)C1=C(C=C(C=C1)NC[C@H](CS)N)C2=CC=CC=C2
How it was run: as §1

Measured: log2 fold change

SNX5 (UniProt Q9Y5X3)
inactive: [1] -0.136 | [2] -0.129 | [3] 0.076 | [4] 0.05 | [5] -0.026 | [6] -0.099 | [7] 0.027 | [8] 0.069 | [9] -0.001 | [11] 0 | [12] -0.006 | [13] -0.061 | [14] -0.013 | [15] -0.117 | [16] -0.014 | [17] -0.054 | [18] 0.012 | [19] 0.03 | [20] 0.006
active: [10] -0.289

SLC39A11 (UniProt Q8N1S5)
active: [17] -0.518
inactive: [1] 0.102 | [2] 0.071 | [3] 0.007 | [5] 0 | [6] -0.136 | [7] -0.062 | [8] -0.007 | [9] -0.021 | [10] 0.15 | [11] 0.098 | [12] 0.127 | [13] 0.02 | [14] -0.164 | [15] -0.223 | [16] 0.074 | [18] -0.015 | [19] -0.077 | [20] -0.082

SUOX (UniProt P51687)
Chain of UniProt P51687 (P51687 whole entry, looked up): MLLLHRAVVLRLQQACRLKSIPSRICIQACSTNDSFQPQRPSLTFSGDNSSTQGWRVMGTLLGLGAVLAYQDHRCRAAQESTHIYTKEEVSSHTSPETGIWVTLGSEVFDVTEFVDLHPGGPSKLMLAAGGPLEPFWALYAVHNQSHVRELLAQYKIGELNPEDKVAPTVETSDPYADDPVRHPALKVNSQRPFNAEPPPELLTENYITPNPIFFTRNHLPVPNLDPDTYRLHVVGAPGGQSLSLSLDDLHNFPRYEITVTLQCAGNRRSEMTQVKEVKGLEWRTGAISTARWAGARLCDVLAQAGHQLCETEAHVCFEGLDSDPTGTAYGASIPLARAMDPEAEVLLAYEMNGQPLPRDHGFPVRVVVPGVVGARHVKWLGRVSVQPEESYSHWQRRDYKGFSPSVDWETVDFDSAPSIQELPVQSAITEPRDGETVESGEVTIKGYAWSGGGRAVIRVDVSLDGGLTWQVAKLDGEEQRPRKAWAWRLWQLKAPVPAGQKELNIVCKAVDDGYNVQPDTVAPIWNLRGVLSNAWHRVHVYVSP
active: [10] -0.31
inactive: [1] 0.003 | [2] -0.04 | [3] -0.02 | [4] 0.013 | [5] 0.026 | [6] 0 | [7] 0.005 | [8] 0.012 | [9] -0.07 | [11] 0.02 | [12] 0.013 | [13] -0.047 | [14] -0.031 | [15] -0.01 | [16] 0.031 | [17] -0.037 | [18] -0.022 | [19] 0.001 | [20] 0.042

STX17 (UniProt P56962)
Chain of UniProt P56962 (P56962 whole entry, looked up): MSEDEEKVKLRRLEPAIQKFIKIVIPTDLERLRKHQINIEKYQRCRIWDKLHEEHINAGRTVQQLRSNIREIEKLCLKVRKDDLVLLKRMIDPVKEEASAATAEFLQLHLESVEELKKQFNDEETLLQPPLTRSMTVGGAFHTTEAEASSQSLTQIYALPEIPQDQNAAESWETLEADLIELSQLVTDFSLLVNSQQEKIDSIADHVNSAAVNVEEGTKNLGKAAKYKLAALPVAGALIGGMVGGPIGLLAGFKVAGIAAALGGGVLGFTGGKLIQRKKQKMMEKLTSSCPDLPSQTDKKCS
inactive: [1] -0.273 | [3] -0.06 | [4] 0.062 | [5] -0.067 | [6] 0.011 | [7] -0.02 | [8] 0.089 | [9] -0.126 | [10] -0.278 | [11] -0.038 | [12] 0 | [13] -0.217 | [14] 0.044 | [15] 0.021 | [16] -0.266 | [17] 0.152 | [18] 0.127 | [19] 0.091 | [20] -0.001
active: [2] -0.357

SRSF9 (UniProt Q13242)
Chain of UniProt Q13242 (Q13242 whole entry, looked up): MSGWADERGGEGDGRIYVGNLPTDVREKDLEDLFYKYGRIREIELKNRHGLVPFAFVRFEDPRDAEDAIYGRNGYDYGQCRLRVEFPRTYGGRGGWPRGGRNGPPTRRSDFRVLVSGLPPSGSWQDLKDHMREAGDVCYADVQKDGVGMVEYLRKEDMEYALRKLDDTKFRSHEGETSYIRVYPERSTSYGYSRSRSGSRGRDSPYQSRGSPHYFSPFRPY
inactive: [1] 0.189 | [2] 0.414 | [3] -0.004 | [4] -0.421 | [5] 0.097 | [6] 0.323 | [7] -0.106 | [8] -0.07 | [9] 0.506 | [10] 0.364 | [11] 0.022 | [12] -0.015 | [13] 0.27 | [15] -0.145 | [16] 0.276 | [17] 0.376 | [18] 0.097 | [19] 0.149 | [20] -0.024

STK38 (UniProt Q15208)
Chain of UniProt Q15208 (Q15208 whole entry, looked up): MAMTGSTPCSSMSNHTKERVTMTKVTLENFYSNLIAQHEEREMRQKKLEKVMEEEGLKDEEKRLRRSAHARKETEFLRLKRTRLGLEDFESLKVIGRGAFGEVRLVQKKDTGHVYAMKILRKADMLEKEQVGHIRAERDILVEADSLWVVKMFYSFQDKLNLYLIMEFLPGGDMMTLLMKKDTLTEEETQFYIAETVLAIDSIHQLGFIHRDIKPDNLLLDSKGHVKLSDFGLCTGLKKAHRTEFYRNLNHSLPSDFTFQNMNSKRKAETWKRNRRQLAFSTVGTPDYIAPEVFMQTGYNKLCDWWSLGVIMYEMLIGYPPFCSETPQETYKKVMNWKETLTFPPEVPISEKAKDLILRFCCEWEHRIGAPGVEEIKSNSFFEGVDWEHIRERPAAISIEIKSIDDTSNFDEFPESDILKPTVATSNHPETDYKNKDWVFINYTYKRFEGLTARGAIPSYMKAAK
inactive: [1] -0.107 | [3] 0.106 | [4] 0.035 | [5] 0 | [6] 0.003 | [7] 0.059 | [8] 0.05 | [9] -0.005 | [10] -0.068 | [11] -0.02 | [12] -0.055 | [13] -0.12 | [14] -0.016 | [15] -0.073 | [16] -0.127 | [17] 0.058 | [18] 0.005 | [19] 0.104 | [20] -0.064
active: [2] -0.363

SLC38A7 (UniProt Q9NVC3)
Chain of UniProt Q9NVC3 (Q9NVC3 whole entry, looked up): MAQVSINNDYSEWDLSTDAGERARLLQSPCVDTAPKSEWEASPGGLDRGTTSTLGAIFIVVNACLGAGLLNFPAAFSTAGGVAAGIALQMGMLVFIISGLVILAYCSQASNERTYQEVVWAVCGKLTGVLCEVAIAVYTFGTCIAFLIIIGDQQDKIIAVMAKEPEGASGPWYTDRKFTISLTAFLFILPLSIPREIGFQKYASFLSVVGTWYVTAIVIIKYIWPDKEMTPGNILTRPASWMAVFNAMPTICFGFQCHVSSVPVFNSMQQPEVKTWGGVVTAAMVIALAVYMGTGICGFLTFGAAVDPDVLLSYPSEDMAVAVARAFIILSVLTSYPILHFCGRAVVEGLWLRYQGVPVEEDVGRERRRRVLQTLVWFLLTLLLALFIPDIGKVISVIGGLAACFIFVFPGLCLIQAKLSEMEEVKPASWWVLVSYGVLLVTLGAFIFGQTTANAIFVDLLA
inactive: [1] -0.283 | [2] -0.054 | [3] -0.023 | [4] 0.078 | [5] -0.018 | [6] 0.109 | [7] -0.123 | [8] 0.036 | [10] -0.589 | [12] 0.152 | [13] -0.137 | [14] -0.177 | [15] -0.052 | [16] -0.126 | [17] 0.004 | [19] 0.016 | [20] -0.261

TANGO6 (UniProt Q9C0B7)
Chain of UniProt Q9C0B7 (Q9C0B7 whole entry, looked up): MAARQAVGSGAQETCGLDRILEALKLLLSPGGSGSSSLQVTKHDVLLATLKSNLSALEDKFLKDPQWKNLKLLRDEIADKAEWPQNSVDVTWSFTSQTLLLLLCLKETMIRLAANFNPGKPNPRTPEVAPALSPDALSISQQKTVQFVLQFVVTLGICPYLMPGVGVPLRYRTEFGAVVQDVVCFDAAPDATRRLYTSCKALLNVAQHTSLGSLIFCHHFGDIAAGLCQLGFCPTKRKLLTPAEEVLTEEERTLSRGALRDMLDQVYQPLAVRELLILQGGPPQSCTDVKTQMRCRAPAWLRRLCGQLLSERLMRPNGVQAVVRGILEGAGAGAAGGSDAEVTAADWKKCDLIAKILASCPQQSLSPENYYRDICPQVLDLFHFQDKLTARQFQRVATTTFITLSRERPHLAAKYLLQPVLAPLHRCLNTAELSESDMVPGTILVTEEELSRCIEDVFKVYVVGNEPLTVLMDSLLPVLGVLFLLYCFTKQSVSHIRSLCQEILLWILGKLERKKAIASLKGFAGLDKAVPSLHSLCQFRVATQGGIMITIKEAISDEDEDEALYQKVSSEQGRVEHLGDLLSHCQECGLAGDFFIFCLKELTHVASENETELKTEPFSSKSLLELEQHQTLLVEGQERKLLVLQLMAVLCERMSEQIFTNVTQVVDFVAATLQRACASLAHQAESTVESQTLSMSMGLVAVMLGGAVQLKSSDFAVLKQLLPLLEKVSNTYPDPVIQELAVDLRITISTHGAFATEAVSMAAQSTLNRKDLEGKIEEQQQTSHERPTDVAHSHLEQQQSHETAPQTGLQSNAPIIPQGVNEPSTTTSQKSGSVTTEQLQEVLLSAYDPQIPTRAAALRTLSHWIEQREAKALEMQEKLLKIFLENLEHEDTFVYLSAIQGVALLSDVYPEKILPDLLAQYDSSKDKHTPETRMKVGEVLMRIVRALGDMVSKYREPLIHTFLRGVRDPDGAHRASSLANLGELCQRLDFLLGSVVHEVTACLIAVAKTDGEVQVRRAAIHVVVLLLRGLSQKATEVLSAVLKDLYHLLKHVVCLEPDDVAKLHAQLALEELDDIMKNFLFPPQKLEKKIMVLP
active: [2] -0.375
inactive: [1] 0.276 | [3] 0.052 | [4] 0.035 | [5] -0.165 | [8] 0.037 | [9] 0.006 | [11] -0.09 | [12] -0.135 | [13] -0.084 | [14] 0.116 | [15] -0.077 | [17] 0.586 | [18] 0.037 | [19] 0.001

TM7SF3 (UniProt Q9NS93)
inactive: [1] -0.136 | [2] -0.178 | [3] -0.074 | [5] -0.006 | [8] -0.022 | [9] 0.025 | [11] 0.072 | [12] 0.035 | [13] 0.068 | [14] -0.082 | [15] 0.039 | [17] -0.077 | [18] -0.011 | [19] 0.089

SRXN1 (UniProt Q9BYN0)
inactive: [1] -0.031 | [2] -0.083 | [3] 0.027 | [4] 0.069 | [6] 0.159 | [7] 0.046 | [8] 0.124 | [10] -0.199 | [12] 0.019 | [13] 0.015 | [14] 0.209 | [16] -0.283 | [17] 0.111 | [19] -0.008 | [20] 0.022

TMBIM6 isoform 2 (UniProt P55061)
inactive: [1] -0.075 | [2] -0.061 | [3] -0.041 | [4] 0.25 | [5] -0.055 | [7] 0.066 | [8] -0.046 | [9] -0.007 | [11] 0.08 | [12] -0.029 | [13] -0.027 | [14] 0.062 | [15] -0.004 | [16] -0.007 | [17] -0.065 | [18] -0.006 | [19] -0.005 | [20] 0.039

TBK1 (UniProt Q9UHD2)
active: [15] 0.536
inactive: [1] -0.093 | [2] -0.232 | [3] 0.055 | [4] 0.019 | [5] 0.002 | [6] 0.023 | [7] -0.033 | [8] 0.076 | [9] 0.172 | [10] -0.152 | [11] -0.026 | [12] -0.063 | [14] -0.014 | [16] 0.079 | [17] 0.106 | [18] -0.013 | [19] 0.049 | [20] 0.001

SUMO1 (UniProt P63165)
inactive: [1] 0.034 | [2] -0.035 | [3] -0.046 | [4] -0.011 | [5] 0.088 | [6] 0.015 | [7] 0.021 | [8] 0.002 | [9] 0.038 | [10] 0.007 | [11] -0.112 | [12] 0.011 | [13] 0.12 | [14] -0.073 | [15] 0.022 | [16] -0.067 | [17] 0.056 | [18] -0.09 | [19] -0.029 | [20] 0.028

SRFBP1 (UniProt Q8NEF9)
active: [17] 0.446
inactive: [1] 0.208 | [2] 0.157 | [3] -0.094 | [4] -0.047 | [5] -0.088 | [6] 0.049 | [8] 0.078 | [9] 0.117 | [10] 0.277 | [11] 0.038 | [12] -0.01 | [13] 0.096 | [14] 0.084 | [15] 0.052 | [18] -0.15 | [19] -0.057

STK26 (UniProt Q9P289)
inactive: [1] -0.017 | [2] -0.062 | [3] 0.018 | [4] 0.084 | [5] -0.003 | [6] -0.117 | [7] -0.033 | [8] 0.068 | [9] 0.014 | [10] -0.191 | [11] -0.027 | [12] 0.009 | [13] 0.018 | [14] -0.049 | [15] -0.057 | [16] 0.067 | [17] -0.005 | [18] -0.001 | [19] 0.032 | [20] 0.054

TM9SF4 (UniProt Q92544)
Chain of UniProt Q92544 (Q92544 whole entry, looked up): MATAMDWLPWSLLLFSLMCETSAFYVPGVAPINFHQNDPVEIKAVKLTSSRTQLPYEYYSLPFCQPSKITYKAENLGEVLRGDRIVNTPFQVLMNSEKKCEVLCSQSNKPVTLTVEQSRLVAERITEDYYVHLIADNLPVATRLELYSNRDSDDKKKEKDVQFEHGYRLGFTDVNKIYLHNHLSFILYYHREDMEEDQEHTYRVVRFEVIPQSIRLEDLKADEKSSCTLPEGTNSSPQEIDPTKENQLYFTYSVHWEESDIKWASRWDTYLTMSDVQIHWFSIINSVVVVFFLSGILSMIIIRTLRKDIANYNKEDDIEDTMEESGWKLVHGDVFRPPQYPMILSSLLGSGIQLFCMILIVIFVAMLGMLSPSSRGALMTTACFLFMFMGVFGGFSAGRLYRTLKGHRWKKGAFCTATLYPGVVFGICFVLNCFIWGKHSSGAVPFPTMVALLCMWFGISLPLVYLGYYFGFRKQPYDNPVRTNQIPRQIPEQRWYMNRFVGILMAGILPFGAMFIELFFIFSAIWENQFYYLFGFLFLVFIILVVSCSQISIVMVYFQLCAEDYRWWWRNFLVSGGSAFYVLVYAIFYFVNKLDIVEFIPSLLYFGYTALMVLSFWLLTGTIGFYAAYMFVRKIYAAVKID
active: [2] -0.484
inactive: [1] -0.225 | [3] 0.024 | [4] -0.055 | [5] 0.035 | [6] 0.052 | [7] 0.001 | [8] 0.082 | [9] -0.05 | [10] -0.084 | [11] -0.028 | [12] 0.017 | [13] -0.008 | [14] -0.015 | [15] 0.013 | [16] 0.037 | [17] 0.043 | [18] -0.046 | [19] 0.039 | [20] -0.03

SPAG9 (UniProt O60271)
Chain of UniProt O60271 (O60271 whole entry, looked up): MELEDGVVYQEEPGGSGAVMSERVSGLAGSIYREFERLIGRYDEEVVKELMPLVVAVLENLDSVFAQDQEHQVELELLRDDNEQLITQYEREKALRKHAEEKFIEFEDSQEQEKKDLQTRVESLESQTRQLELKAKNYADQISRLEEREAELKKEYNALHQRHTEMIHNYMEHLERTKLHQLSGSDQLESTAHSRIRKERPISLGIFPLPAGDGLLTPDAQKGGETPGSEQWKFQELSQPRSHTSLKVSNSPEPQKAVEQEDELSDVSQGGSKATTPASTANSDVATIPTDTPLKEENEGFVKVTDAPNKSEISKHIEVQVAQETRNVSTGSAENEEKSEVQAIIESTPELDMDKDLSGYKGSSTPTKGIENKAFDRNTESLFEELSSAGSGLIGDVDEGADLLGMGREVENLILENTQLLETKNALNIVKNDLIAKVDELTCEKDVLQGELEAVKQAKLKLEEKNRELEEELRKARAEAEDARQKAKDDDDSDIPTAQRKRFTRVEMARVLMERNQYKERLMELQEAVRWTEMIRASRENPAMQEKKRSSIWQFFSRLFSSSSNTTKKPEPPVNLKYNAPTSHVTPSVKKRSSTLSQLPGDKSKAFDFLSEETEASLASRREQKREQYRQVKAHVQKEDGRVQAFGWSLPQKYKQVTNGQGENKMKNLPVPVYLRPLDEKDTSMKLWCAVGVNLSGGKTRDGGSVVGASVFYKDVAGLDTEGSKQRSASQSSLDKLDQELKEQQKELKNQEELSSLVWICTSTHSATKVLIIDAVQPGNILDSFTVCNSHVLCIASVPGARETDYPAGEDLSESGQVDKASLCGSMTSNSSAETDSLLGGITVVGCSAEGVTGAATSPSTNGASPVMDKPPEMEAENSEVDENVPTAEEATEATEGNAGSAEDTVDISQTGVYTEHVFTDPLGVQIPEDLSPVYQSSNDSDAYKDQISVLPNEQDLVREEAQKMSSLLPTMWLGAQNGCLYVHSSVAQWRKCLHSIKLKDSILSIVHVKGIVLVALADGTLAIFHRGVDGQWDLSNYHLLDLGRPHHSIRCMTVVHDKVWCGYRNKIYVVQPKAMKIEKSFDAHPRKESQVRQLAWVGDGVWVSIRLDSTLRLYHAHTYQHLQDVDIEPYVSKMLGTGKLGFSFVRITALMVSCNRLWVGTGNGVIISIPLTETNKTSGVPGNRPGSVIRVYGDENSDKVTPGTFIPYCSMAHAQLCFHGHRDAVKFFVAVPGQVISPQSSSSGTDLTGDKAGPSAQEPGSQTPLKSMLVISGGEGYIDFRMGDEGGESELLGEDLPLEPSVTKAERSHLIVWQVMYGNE
inactive: [1] -0.039 | [2] -0.168 | [3] 0.046 | [4] 0.028 | [5] -0.014 | [6] 0.02 | [7] 0.02 | [8] 0.043 | [9] -0.009 | [10] -0.203 | [11] 0.014 | [12] -0.037 | [13] -0.047 | [14] 0.003 | [15] 0.02 | [16] -0.044 | [17] 0.049 | [18] 0.034 | [19] 0.023 | [20] -0.011
